aSyn yeast inh – alpha-synuclein toxicity inhibition in yeast; Potency, µM (highest dose often 46.1 µM), for the others: top-dose growth rescue (activation), hits mostly activators; Yeast expressing alpha-synuclein, growth rescue, BacTiter-Glo, 24 h; 370,000 tested, 0.14% active; AID 652106; note: % of control where 0% means no effect; nearly all actives have a fitted effect of over 65% in size
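Readout is rescue of growth in alpha-synuclein-expressing yeast, so inhibitors of toxicity appear as activators. Growth after 24 hr at 30 deg C in galactose medium is quantified by luminescence.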
TDP43 rescue – rescues yeast growth from TDP-43 toxicity; TDP-43 expressing yeast growth rescue, BacTiter-Glo, 24 h; Potency, µM (series often up to 46.1 µM), for inactives: at the top dose growth rescue (activation), most hits filed as activators; 410,000 tested, 1.8% active; note: % of control where 0% means no effect; nearly all actives have a fitted effect of over 50% in size
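Yeast expressing TDP-43 (pregrown in raffinose, seeded at OD600=0.02 in galactose medium) exposed to compounds 24 hr at 30 deg C. Growth read by BacTiter-Glo luminescence; rescue of toxicity appears as increased signal.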
FUS yeast rescue – FUS proteinopathy suppression in yeast. S. cerevisiae FUS-expressing, growth rescue, OD600, 24 h. Potency, µM (highest dose often 76.6 µM), hits mostly activators. 390,000 tested, 0.24% active. AID 1347120;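 note: plate controls were DMSO vehicle for no effect and reference control for full effect; nearly all actives have a fitted effect of over 55% in size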
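Restored growth of FUS-toxic S. cerevisiae, read as 600 nm absorbance after 24 h at 30C in galactose medium (starting OD 0.005). Controls CP55940 and DMSO.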
Abeta rescue – restores growth of yeast expressing A-beta42 peptide; Potency, µM (highest dose often 46.1 µM), hits mostly activators; 410,000 tested, 0.063% active; yeast expressing A-beta42, growth rescue, OD600, 48 h; response scale: 0% DMSO, 100% iron-clioquinol control; note: nearly all actives have a fitted effect of over 55% in size
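Yeast A-beta toxicity model in growth medium with pinned compounds, 48 h at 30 C; growth read as absorbance at 600 nm. Normalized to FeCl3/clioquinol equimolar mix (positive) and DMSO (negative).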
* marks the source's active call; other numbers are inactive results; i = inactive; ? = inconclusive; · = no result shown; ! = not confirmed by another sample; [ ] = dose if it differs, or a comment. In the library only some 2.1% were active in any assay of this set; here they are far more common. Calls come from the whole dose curve; as a rule, active = well fitted curve in the direction sought with a large enough effect; inconclusive = small, poorly fitted or top-dose-only effect, or another doubt; inactive = no such curve, though single readings can be large; an effect the other way counts as inactive or inconclusive. Potency is the fitted concentration of half-maximal effect.

SMILES	aSyn yeast inh	TDP43 rescue	FUS yeast rescue	Abeta rescue
CCCCc1nn2c(=O)cc(COC(=O)c3cccc(NC(=O)c4cccs4)c3)nc2s1	·	-12%	i	i
O=C(Nc1nccs1)c1ccc(COc2ccccc2)o1	-6%	11%	i	i
COc1ccc(-c2nc(C(=O)NCC3CCCO3)cc3c2[nH]c2ccccc23)cc1 (stereo not drawn)	-4%	0%	?	i
COc1ccc(N(CC(=O)Nc2cc(C)on2)S(=O)(=O)c2ccc(Cl)cc2)cc1	1%	17%	i	i
CCOc1ccc(C(=O)N2CCC(c3noc(-c4ccc(S(=O)(=O)N5CCCC5)cc4)n3)CC2)cc1	·	1%	16µM*	i
Cc1sc2ncnc(N3CCC(C(=O)Nc4cc(S(C)(=O)=O)ccc4Cl)CC3)c2c1C	0%	2%	i	i
CCN(CC)C(=O)c1cccc(-c2csc(C(C)(O)c3ccc(F)c(F)c3)n2)c1 (stereo not drawn)	1%	14µM*	?	i
CCn1c(SCc2ccc(C)cc2)nnc1-c1cnccn1	2%	11µM*	i	i
COc1ccccc1NC(=O)COc1ccc(-c2nn(C)c(=O)c3ccccc23)cc1	0%	22µM*!	i	i
O=C(Nc1nc(-c2cc3ccccc3oc2=O)cs1)c1ccco1	-8%	3.5µM*	i	i
C=CCN1[C@@H](CC(C)C)COc2cccc(N3CCSCC3)c2S1(=O)=O	·	·	i	·
COc1cccc(/C=C/C(=O)Nc2ccccc2N2CCOCC2)c1	-19%	22µM*	i	i
CCc1ccc(S(=O)(=O)NCc2cccn2Cc2cccc(C)c2)cc1	·	-1%	i	i
COC(=O)[C@@]12C[C@@H](CC(=O)NCc3cccc4ccccc34)C(=O)N(Cc3ccc4c(c3)OCO4)C1=CCC(C)(C)C2	16%	-15%	6.3µM*	i
O=c1c2ccccc2nnn1CCc1ccccc1	-6%	?	i	i
O=C(/C=C/c1ccccc1)NC(=S)NNC(=O)c1ccco1	3.5µM*	11µM*	?	i
Cc1cccc2sc(N(Cc3cccnc3)C(=O)C3CCCCC3)nc12	·	3.5µM*	i	i
COc1ccc(CCNc2ncnc3nc[nH]c23)cc1	-2%	·	·	·
COc1ccc(-c2csc3ncnc(N4CCN(c5ccccc5O)CC4)c23)cc1	?	18µM*	i	i
Cc1ccc(C(=O)Nc2nc(-c3ccccn3)cs2)cc1S(=O)(=O)N1CCOCC1	13µM*	?	i	i
COc1cc(-c2noc(-c3ccc(NCCc4ccccc4)c([N+](=O)[O-])c3)n2)cc(OC)c1OC	·	20%	i	i
O=C(c1ccco1)n1nc(NCc2ccccc2)nc1NCc1ccccc1	-3%	10µM*	i	i
CN=c1sc(C(=O)Nc2ccccc2)c(C)n1C	4%	-1%	i	i
CCOC(=O)c1c(Nc2ccc(C)cc2)nnc(-c2ccccc2)c1-c1ccccc1	0%	19%	i	i
CCc1nn(CCCC(=O)N2CCN(c3cc(Cl)ccc3C)CC2)c(=O)c2cc3occc3n12	·	35µM*	?	i
SMILES	aSyn yeast inh	TDP43 rescue	FUS yeast rescue	Abeta rescue
Cc1cc(OCC(=O)NNC(=O)c2cnccn2)cc(C)c1Cl	18µM*	?	i	?
Cc1cccnc1NC(=S)Nc1ncccc1C	-17%	-19%	i	i
O=C(Nc1ccc(F)c(Cl)c1)C1CCCN1S(=O)(=O)c1ccc(F)cc1 (stereo not drawn)	·	?	i	i
COc1cnc(-c2ccccn2)nc1Oc1ccc(F)cc1F	-11%	19%	i	22µM*
COc1cc(CC(=O)Nc2cccc(SC)c2)cc(OC)c1OC	1%	-1%	i	i
Cc1onc(C(=O)N2CCN(c3ccccc3)CC2)c1[N+](=O)[O-]	-3%	?	i	i
CCc1ccc(S(=O)(=O)Nc2cccc(-c3ccc(N4CCOCC4)nn3)c2)cc1	·	13%	?	i
O=C(c1cccc(Cl)c1)N1CCC(c2nc3ccccc3o2)CC1	·	13µM*	i	i
COc1ccc(OC)c(S(=O)(=O)NCCc2sc(-c3ccc(C)cc3)nc2C)c1	?	22%	?	i
COc1ccccc1NC(=S)N(Cc1ccccc1)Cc1ccccn1	4%	22µM*	i	?
Cc1nc2c(C(=O)NCCc3ccc(Cl)cc3)cnn2c(C)c1Cc1ccc(F)cc1	·	20µM*	32µM*	i
COc1ccccc1N1CCN(C(=O)Nc2cccc(Cl)c2)CC1	6%	-4%	i	i
Cc1ccc(CNc2ncnc3c2cnn3-c2ccc(C)cc2C)cc1	·	35µM*	i	i
CC(C)(C)NC(=O)CSc1nc2ccc(Nc3nc(N4CCOCC4)nc(N4CCOCC4)n3)cc2s1	?	11µM*	i	i
O=C(/C=C/c1ccccc1)NC(=S)Nc1ccccc1	0%	10%	i	?
CCc1ccc(NC(=O)CSc2nccn2-c2ccc(F)cc2)cc1	·	16µM*	i	?
CCC(C)CNC(=O)CSc1nnc(-c2cccnc2)n1C1CCCCC1 (stereo not drawn)	·	·	i	·
COc1ccc(OC)c(NC(=O)c2ccc(NC(C)=O)cc2)c1	2%	-5%	i	i
CC(=O)Nc1ccc(NC(=S)NC(=O)C2CC2)cc1	-8%	-18%	i	i
CC12CCC(=O)N1C(C(=O)Nc1nc(-c3ccccc3Cl)cs1)CS2 (stereo not drawn)	7%	10µM*	i	i
CCC(=O)Oc1ccc(-c2nc3ccccc3c(=O)o2)cc1	·	4µM*	i	i
COC(=O)c1cccc(CN2C(=O)SC(Nc3ccc(Br)cc3)C2=O)c1 (stereo not drawn)	·	16µM*	?	i
CSc1ccccc1NC(=S)NCc1ccc(Cl)cc1	-1%	?	i	16µM*
O=C(O)c1ccc(CSc2nnc(-c3ccccc3)n2-c2ccccc2)cc1	16%	0%	i	i
O=C(Nc1c(C(=O)Nc2ccc(F)cc2)oc2ccccc12)c1ccccc1F	·	18%	i	i
CC(C)C1C(=O)N(Cc2cn(CCC3OCCCO3)nn2)CCS(=O)(=O)N1Cc1ccc(-c2ccc(Cl)cc2)cc1 (stereo not drawn)	-1%	16%	i	i
CC(C)(C)C(c1nc2ccccc2[nH]1)n1c(-c2cccc(S(C)(=O)=O)c2)nc2ccccc21 (stereo not drawn)	3%	8%	i	i
CN(C(=O)c1ccc(-c2nn(C)c(=O)c3ccccc23)cc1)c1ccccc1	·	14µM*	i	i
CCSc1nc2ccccc2n1Cc1ccccc1F	-11%	14µM*	i	i
